How the values were obtained:
Assay in all cases: DAPPL (digital affinity profiling via proximity ligation, sequencing); 10 mM Tris-HCl pH 7.5, 50 mM NaCl, 1 mM DTT, 4% glycerol, room temperature, 30 min; GST-TFs on glutathione beads, 16-mer random dsDNA library, 0.1% formaldehyde crosslink after washing; high values mean tight binding
Settings in all cases: protein: recombinant; tags: N-terminal GST; dsDNA, one strand shown
FLI1 = biological target: T1, FLI1 (Homo sapiens, UniProt Q01543 1-452)
T1 sequence: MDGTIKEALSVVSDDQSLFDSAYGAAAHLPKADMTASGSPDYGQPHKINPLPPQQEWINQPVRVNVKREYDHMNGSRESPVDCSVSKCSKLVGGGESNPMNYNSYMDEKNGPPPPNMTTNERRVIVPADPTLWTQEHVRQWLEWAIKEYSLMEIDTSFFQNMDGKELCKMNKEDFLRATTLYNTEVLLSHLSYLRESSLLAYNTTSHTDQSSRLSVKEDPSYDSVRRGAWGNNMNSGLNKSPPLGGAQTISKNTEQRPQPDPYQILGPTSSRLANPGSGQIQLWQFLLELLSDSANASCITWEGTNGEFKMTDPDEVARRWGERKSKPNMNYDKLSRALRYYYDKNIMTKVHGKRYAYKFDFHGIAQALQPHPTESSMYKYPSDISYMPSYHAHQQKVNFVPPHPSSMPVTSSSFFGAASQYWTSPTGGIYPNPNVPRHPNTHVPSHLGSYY
Procedure, shortened: (§1)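 Binding signal is each hexamer's read frequency for a factor divided by its frequency in the tag-only sample. The factors were GST-fused human transcription factors from yeast, captured on glutathione beads, DNA-barcoded and pooled with that sample. Pools were incubated with 200 nmole of a random double-stranded 16-mer DNA library in Tris/NaCl/DTT/glycerol buffer at room temperature for 30 min, then washed, crosslinked with 0.1% formaldehyde, proximity-ligated with BsaI/T4 ligase (1 h, 37 °C), PCR-amplified and sequenced on an Illumina NextSeq500.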

SPDEF = biological target: T2, SPDEF (Homo sapiens, UniProt O95238 1-335)
T2 sequence: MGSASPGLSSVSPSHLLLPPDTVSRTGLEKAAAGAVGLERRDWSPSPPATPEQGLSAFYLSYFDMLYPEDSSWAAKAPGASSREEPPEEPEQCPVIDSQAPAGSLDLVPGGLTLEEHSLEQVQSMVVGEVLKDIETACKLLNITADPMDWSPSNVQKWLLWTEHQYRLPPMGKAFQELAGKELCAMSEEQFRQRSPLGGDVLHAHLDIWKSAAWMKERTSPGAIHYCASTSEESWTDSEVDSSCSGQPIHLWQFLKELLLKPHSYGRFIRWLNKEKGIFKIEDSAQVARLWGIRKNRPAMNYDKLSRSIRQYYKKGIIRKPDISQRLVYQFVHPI
Procedure, shortened: as §1

ELK1 = biological target: T3, ELK1 (Homo sapiens, UniProt P19419 1-428)
T3 sequence: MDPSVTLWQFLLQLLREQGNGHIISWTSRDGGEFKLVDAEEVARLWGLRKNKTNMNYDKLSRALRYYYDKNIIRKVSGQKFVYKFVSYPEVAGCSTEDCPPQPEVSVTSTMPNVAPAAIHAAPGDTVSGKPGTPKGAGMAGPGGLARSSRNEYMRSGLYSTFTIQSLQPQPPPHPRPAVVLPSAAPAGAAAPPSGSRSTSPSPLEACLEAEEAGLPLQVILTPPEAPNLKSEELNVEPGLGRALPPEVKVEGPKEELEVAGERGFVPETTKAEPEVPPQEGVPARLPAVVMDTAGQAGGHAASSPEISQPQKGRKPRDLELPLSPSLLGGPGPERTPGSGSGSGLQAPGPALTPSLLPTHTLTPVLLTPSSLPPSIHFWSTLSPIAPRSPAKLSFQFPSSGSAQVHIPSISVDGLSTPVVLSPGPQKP
Procedure, shortened: as §1

GABPA = biological target: T4, GABPA (Homo sapiens, UniProt Q06546 1-454)
T4 sequence: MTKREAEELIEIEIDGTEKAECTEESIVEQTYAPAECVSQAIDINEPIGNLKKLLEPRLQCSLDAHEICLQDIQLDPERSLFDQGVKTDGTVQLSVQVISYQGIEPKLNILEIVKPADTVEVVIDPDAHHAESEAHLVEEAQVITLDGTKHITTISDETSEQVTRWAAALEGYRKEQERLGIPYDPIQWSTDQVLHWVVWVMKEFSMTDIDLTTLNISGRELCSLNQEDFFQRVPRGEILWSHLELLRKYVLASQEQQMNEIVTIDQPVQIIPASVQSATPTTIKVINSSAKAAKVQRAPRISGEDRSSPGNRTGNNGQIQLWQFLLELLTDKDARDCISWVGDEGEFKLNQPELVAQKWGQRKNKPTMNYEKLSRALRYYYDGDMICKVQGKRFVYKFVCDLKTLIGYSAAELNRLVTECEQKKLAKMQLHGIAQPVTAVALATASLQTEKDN
Procedure, shortened: as §1

ERG = biological target: T5, ERG (Homo sapiens, UniProt P11308 1-479)
T5 sequence: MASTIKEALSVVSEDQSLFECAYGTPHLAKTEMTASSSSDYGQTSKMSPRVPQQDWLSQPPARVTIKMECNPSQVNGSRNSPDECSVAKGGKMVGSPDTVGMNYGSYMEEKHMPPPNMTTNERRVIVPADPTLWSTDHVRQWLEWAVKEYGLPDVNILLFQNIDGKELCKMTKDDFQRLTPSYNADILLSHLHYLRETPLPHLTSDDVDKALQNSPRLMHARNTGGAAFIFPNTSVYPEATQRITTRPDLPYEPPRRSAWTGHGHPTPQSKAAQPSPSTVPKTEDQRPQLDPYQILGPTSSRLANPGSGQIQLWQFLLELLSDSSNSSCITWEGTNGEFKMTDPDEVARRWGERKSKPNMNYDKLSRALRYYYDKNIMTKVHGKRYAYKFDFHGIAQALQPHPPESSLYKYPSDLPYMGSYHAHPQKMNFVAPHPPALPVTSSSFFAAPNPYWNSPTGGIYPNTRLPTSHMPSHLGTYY
Procedure, shortened: as §1

ELF1 = ELF1 (Homo sapiens, UniProt P32519 1-619)
Procedure, shortened: as §1

EHF = biological target: T6, EHF (Homo sapiens, UniProt Q9NZC4 1-300)
T6 sequence: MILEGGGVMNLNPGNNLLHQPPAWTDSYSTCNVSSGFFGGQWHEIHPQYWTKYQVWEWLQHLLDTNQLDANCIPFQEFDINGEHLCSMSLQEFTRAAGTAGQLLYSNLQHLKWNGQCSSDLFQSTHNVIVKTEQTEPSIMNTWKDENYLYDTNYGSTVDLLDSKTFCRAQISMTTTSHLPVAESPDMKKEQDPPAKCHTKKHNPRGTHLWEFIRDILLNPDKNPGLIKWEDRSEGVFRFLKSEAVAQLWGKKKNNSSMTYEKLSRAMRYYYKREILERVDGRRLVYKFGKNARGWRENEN
Procedure, shortened: as §1

SPIB = SPIB (Homo sapiens, UniProt Q01892 1-262)
Procedure, shortened: as §1

ELK3 = biological target: T7, ELK3 (Homo sapiens, UniProt P41970 1-407)
T7 sequence: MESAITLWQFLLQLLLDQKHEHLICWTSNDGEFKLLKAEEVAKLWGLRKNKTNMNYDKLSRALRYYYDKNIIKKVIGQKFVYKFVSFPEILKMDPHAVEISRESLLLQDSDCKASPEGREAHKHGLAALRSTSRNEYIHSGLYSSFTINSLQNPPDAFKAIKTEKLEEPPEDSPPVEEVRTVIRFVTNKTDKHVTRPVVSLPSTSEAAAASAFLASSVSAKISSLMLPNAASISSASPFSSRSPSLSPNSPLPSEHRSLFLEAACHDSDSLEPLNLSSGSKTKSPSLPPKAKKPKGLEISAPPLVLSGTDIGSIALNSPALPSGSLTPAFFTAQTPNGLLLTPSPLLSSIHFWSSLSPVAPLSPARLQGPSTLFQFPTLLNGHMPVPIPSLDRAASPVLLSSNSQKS
Procedure, shortened: as §1

ELK4 = biological target: T8, ELK4 (Homo sapiens, UniProt P28324-2 1-405)
T8 sequence: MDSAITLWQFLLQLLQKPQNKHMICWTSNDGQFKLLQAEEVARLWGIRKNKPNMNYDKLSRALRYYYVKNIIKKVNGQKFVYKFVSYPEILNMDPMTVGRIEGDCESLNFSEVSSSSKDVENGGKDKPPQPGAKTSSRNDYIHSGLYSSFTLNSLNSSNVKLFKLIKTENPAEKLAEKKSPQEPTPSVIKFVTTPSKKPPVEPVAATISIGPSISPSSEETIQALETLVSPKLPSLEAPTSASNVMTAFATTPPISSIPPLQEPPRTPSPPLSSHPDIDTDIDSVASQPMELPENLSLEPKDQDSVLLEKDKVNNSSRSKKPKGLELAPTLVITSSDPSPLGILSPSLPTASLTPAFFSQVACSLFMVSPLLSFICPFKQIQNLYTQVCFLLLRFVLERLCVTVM
Procedure, shortened: as §1

ETV2 = biological target: T9, ETV2 (Homo sapiens, UniProt O00321 1-342)
T9 sequence: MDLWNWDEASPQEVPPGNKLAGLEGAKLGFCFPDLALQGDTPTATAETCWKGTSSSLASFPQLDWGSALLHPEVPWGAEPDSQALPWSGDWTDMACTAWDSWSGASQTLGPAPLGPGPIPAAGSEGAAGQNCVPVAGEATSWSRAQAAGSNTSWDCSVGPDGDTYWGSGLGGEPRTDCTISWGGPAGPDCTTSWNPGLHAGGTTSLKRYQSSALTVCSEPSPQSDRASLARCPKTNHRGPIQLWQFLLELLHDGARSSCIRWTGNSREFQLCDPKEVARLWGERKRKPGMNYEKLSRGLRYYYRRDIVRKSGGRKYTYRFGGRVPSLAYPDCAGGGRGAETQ
Procedure, shortened: as §1

ETV3L = biological target: T10, ETV3L (Homo sapiens, UniProt Q6ZN32 1-361)
T10 sequence: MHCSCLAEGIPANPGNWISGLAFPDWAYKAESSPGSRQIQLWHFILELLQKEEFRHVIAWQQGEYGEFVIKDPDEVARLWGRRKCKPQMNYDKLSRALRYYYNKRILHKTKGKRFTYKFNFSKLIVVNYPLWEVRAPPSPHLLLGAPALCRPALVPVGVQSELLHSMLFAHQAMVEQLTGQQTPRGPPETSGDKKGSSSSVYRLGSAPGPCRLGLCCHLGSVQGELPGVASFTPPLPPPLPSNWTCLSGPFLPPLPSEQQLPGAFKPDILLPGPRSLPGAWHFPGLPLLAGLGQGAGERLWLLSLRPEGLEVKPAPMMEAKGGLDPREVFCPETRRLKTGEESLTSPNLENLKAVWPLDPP
Procedure, shortened: as §1

ETS2 = biological target: T11, ETS2 (Homo sapiens, UniProt P15036 1-469)
T11 sequence: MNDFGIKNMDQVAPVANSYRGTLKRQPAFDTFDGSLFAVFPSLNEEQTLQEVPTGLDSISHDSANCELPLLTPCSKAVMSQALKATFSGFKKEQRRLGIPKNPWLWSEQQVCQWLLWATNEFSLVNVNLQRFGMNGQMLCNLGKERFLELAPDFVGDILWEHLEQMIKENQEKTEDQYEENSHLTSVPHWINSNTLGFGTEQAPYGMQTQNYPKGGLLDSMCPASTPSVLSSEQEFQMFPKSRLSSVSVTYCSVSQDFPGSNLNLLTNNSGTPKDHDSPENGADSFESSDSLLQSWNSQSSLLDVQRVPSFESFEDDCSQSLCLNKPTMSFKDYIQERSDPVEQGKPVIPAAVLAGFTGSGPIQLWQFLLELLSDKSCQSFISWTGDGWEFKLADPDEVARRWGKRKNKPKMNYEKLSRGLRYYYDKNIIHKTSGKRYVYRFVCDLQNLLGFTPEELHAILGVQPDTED
Procedure, shortened: as §1

ETV7 = biological target: T12, ETV7 (Homo sapiens, UniProt Q9Y603 1-341)
T12 sequence: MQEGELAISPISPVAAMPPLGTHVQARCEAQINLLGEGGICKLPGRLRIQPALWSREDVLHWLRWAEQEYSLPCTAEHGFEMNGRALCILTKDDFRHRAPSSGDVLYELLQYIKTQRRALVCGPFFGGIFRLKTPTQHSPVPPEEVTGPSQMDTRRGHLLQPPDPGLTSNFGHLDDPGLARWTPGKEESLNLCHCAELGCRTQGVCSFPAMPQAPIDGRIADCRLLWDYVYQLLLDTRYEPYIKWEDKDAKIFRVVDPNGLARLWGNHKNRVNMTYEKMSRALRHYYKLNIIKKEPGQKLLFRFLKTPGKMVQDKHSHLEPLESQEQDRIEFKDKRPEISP
Procedure, shortened: as §1

ETV3 = biological target: T13, ETV3 (Homo sapiens, UniProt P41162-2 1-143)
T13 sequence: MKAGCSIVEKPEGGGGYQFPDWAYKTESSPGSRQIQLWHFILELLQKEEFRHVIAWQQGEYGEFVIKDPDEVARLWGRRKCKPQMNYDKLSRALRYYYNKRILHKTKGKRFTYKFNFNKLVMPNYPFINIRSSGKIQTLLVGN
Procedure, shortened: as §1

Chain of ELF1 (P32519 whole entry): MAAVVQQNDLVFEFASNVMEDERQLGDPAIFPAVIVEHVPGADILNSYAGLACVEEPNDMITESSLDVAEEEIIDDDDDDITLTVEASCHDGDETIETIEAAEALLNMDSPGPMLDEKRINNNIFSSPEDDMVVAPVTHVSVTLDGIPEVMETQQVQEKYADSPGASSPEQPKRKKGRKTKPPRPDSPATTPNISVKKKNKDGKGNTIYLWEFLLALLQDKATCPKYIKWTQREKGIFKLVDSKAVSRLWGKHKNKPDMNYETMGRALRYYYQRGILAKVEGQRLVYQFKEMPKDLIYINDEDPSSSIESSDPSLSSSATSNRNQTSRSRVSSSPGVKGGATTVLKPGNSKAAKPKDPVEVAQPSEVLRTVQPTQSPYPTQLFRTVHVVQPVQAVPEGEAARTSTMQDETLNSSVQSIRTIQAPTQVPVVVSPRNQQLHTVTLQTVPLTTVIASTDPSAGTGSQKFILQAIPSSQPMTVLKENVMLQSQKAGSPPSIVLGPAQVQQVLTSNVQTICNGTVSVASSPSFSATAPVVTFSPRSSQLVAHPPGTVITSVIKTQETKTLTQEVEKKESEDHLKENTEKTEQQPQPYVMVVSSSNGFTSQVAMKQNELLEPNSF
Chain of SPIB (Q01892 whole entry): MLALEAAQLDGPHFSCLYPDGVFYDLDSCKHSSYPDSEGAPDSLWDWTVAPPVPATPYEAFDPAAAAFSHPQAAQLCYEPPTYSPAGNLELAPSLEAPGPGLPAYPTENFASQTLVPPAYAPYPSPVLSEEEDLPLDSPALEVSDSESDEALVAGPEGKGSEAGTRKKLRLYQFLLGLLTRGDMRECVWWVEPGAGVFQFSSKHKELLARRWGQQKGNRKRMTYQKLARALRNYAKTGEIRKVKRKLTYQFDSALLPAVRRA

TGTTGG
binding signal (FLI1): 1.01 fold enrichment (6-mer frequency, TF over GST control) | binding signal (SPDEF): 1 fold enrichment (6-mer frequency, TF over GST control)

CAGCGC
binding signal (FLI1): 1.09 fold enrichment (6-mer frequency, TF over GST control) | binding signal (ELK1): 1.03 fold enrichment (6-mer frequency, TF over GST control) | binding signal (GABPA): 1.01 fold enrichment (6-mer frequency, TF over GST control) | binding signal (ERG): 1.03 fold enrichment (6-mer frequency, TF over GST control) | binding signal (ELF1): 1.08 fold enrichment (6-mer frequency, TF over GST control) | binding signal (EHF): 1.01 fold enrichment (6-mer frequency, TF over GST control) | binding signal (SPIB): 1.07 fold enrichment (6-mer frequency, TF over GST control) | binding signal (ELK3): 1.06 fold enrichment (6-mer frequency, TF over GST control) | binding signal (ELK4): 1.06 fold enrichment (6-mer frequency, TF over GST control) | binding signal (ETV2): 1.07 fold enrichment (6-mer frequency, TF over GST control) | binding signal (ETV3L): 1.09 fold enrichment (6-mer frequency, TF over GST control) | binding signal (ETS2): 1.1 fold enrichment (6-mer frequency, TF over GST control) | binding signal (ETV7): 1.02 fold enrichment (6-mer frequency, TF over GST control) | binding signal (ETV3): 1 fold enrichment (6-mer frequency, TF over GST control)

— PMC7862700, “An all-to-all approach to the identification of sequence-specific readers for epigenetic DNA modifications on cytosine”
